Values without a mark were called inactive. Active and inactive are the calls of the source. The call rests on the fitted dose curve; in most records, active means well fitted activation curve with a large enough effect; inconclusive means small, poorly fitted or top-dose-only effect; inactive means flat fitted curve, though single readings scatter.
Potency means the concentration at half of the fitted maximal effect.

A short description of this experiment: Cellular Toxicity (caspase-3) N2a (AID 665).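 Further: compound exposure lasted 16 h at 37 °C before readout.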 The note with it: N2a cells, luminescence; Potency: caspase-3 activation; series mostly up to 92.2 µM; caspase-3 activation: at the top concentration. From the text: NIH Chemical Genomics Center [NCGC]
NIH Molecular Libraries Screening Centers Network [MLSCN]
National Institutes of Environmental Health Sciences [NIEHS]
National Toxicology Program [NTP]
We have developed a 1536-well cell-based assay for quantitative high throughput screening (qHTS) against a number of cell lines to determine in vitro caspase 3/7 activity of small molecules. This particular assay uses the N2a cell line which is derived from mouse neuroblastoma.
NCGC Assay Protocol Summary:
The Caspase-Glo 3/7 assay (Promega) is a homogeneous method to measure caspase-3 and caspase-7 activities in cultured cells. The quantitation of caspase 3/7 activity is based on the cleavage of a peptide-aminoluciferin substrate. After caspase cleaves the substrate the free aminoluciferin is liberated and serves as the substrate of luciferase, which generates the light. The luminescent signal is proportional to the amount of caspase 3/7 activity present.
Using the Caspase-Glo 3/7 assay, the amount of caspase 3/7 activity was measured in the N2a cells with complete culture medium following compound treatment for 16 hours. The assay was performed in opaque white 1536-well plates. In the screen, staurosporine and doxorubicin were used as positive controls. Library compounds were measured for their ability to cause the activation of caspase 3/7 in the cell line, as reflected by an increase in luminescence signal, in a concentration-dependent manner. Data were normalized to the controls for basal activity (DMSO only) and 100% stimulation (10 uM staurosporine). AC50 values were determined from concentration-response data modeled with the standard Hill equation.
qHTS protocol for caspase 3/7 assay in mouse N2a cell line
[Step] [Parameter] [Value] [Description]
1. Reagent; 5 uL; 1500 mouse N2a cells/well
2. Time; 5 hr; 37 °C incubation
4. Controls; 23 nL; doxorubicin 7 pM to 100 uM & staurosporine 1.4 pM to 20 uM
5. Time; 16 hr; 37 °C incubation
6. Reagent; 5 uL; Caspase-Glo 3/7 reagent
7. Time; 1 hr; Room Temperature
8. Detection; Luminescence; Viewlux plate reader
Keywords: caspase 3/7, apoptosis, mouse N2a cell line, luminescence, NTPHTS, NTPHTS_NCGC, NIEHS, EPA, DSSTox, MLSMR, MLSCN, NIH Roadmap, qHTS, NCGC
Consider `ClC1=C(Cl)C(Cl)(Cl)C(Cl)=C1Cl`, for which the “caspase-3 activation” value is 1.92%.

With `O=[N+]([O-])c1cc([N+](=O)[O-])c2ccc(S(=O)(=O)O)cc2c1O`, the “caspase-3 activation” value was -0.666%.

`CN1[C@H]2CC(OC(=O)[C@H](CO)c3ccccc3)C[C@H]1[C@H]1O[C@H]12` (stereo partly drawn): the Potency entry is “inactive”.

As for `Cc1cc(O)c(C(C)(C)C)cc1Sc1cc(C(C)(C)C)c(O)cc1C`, the “caspase-3 activation” value is 0.782%.

As for `Cc1cc(Nc2ccc(O)cc2)ccc1N`, the “caspase-3 activation” value is -0.934%.

On to `C/C=C1\C(=O)C[C@H]2[C@@H]3CCC4=CC(=O)CC[C@]4(C)[C@H]3CC[C@]12C`, for which the “caspase-3 activation” value was 6.99%.

On to `CNc1ccc(O)cc1`, for which the “caspase-3 activation” value is -18.3%.

For `O=C(OCC(COC(=O)c1ccccc1)(COC(=O)c1ccccc1)COC(=O)c1ccccc1)c1ccccc1`, the “caspase-3 activation” value is -1.22%.

For the molecule `CCCCCC/C(C=O)=C\c1ccccc1`, the “caspase-3 activation” value was -2.58%.

With `CC(=O)Nc1ccc(C(=O)CCl)cc1`, the “caspase-3 activation” value is -15.9%.

As for `Oc1ccc2cc(SSc3ccc4cc(O)ccc4c3)ccc2c1`, the “caspase-3 activation” value is -14.2%.

`c1ccc2c(c1)ccc1cc3c(ccc4ccccc43)cc12`: the “caspase-3 activation” value was -6.08%.

As to `CCC(C)Nc1ccc(NC(C)CC)cc1` (stereo not drawn), the “caspase-3 activation” value is -21.1%.

On to `CC/C(=C(\c1ccccc1)c1ccc(OCCN(C)C)cc1)c1ccc(O)cc1`, for which the “caspase-3 activation” value was -3.57%.

On to `C=CC(=O)OCC(CO)(COC(=O)C=C)COC(=O)C=C`, for which the Potency was 6.31 µM (active).

Consider `C=CC(=O)OCCOCCOC(=O)C=C`, for which the “caspase-3 activation” value was -4.79%.

With `O=C=Nc1ccc(Cc2ccc(N=C=O)cc2)cc1`, the “caspase-3 activation” value is -1.58%.

Regarding `c1ccc2c(c1)-c1cccc3c1c-2cc1ccccc13`, the “caspase-3 activation” value is -3.27%.

As to `O=C(/C=C/c1ccc(O)c(O)c1)OC1C[C@](O)(C(=O)O)C[C@@H](O)[C@H]1O` (stereo partly drawn), the Potency entry is “inactive”.

Consider `Nc1ccc2cc3ccccc3cc2c1`, for which the “caspase-3 activation” value was -3.73%.

With `C=C(C)c1ccccc1`, the “caspase-3 activation” value is -0.301%.

In the case of `CO[C@H]1/C=C/O[C@@]2(C)Oc3c(C)c(O)c4c(O)c(c5c(c4c3C2=O)NC2(CCN(CC(C)C)CC2)N=5)=NC(=O)/C(C)=C\C=C\[C@H](C)[C@H](O)[C@@H](C)[C@@H](O)[C@@H](C)[C@H](OC(C)=O)[C@@H]1C`, the “caspase-3 activation” value is -7.06%.

`O=Cc1ccc(Cl)c(Cl)c1`: the “caspase-3 activation” value was 2.64%.

With `CN(C)c1ccc(C2(c3ccc(N(C)C)cc3)OC(=O)c3cc(N(C)C)ccc32)cc1`, the “caspase-3 activation” value was -1.83%.

As to `O=C1OC2(c3cc(Br)c(O)c(Br)c3Oc3c2cc(Br)c(O)c3Br)c2c(Cl)c(Cl)c(Cl)c(Cl)c21`, the “caspase-3 activation” value is -4.91%.

Regarding `Cc1ccc(S(=O)(=O)Oc2ccc(N=Nc3ccc(-c4ccc(N=Nc5c(O)ccc6cc(S(=O)(=O)O)cc(S(=O)(=O)O)c56)c(C)c4)cc3C)cc2)cc1`, the “caspase-3 activation” value was -4.12%.

On to `c1cc(OCC2CO2)cc(OCC2CO2)c1` (stereo not drawn), for which the “caspase-3 activation” value was 22.4%.

Regarding `Cc1cccc(O)c1C`, the “caspase-3 activation” value was 0.16%.

These data come from PubChem BioAssay (NCATS).
